Compound activity as filed in PubChem.
LDHA block: LDHA (human) enzyme inhibition; P00338; purified LDHA, NADH/diaphorase-resazurin fluorescence; active compounds read low; activity change, % (values are at about 110 or 230 µM); hit rate 0.15% among 480,000; AID 1347041; in the data active = activity change below about -30%; inconclusive = mostly about -25% to -30%
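LDH5 2 nM; NADH 0.06 mM, pyruvate 0.2 mM; 200 mM Tris pH 7.4, EDTA, Tween-20; 5 min RT. Detection: diaphorase 0.133 mg/mL + resazurin 37 µM, fluorescence ex540/em590 at 0 and 20 min; normalized to enzyme-free and DMSO wells.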
DT40 TDP1 no CPT: qHTS for Inhibitors of human tyrosyl-DNA phosphodiesterase 1 (TDP1): qHTS in cells in absence of CPT; DT40 Tdp1-/- hTDP1 cells, no CPT, ATP luminescence, 48 h; Potency, µM (series often up to 46.2 µM), most hits filed as inhibitors; hit rate 15% among 420,000; AID 686978, 2013; also: nearly all actives have a fitted effect of over 55% in size
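Stably hTDP1-transfected Tdp1-null chicken DT40 cells were treated with library compounds minus camptothecin and grown for at least 48 hr at 37 °C, after which cellular ATP was quantified by luminescence.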
TDP1 cell CPT: growth inhibition of DT40 Tdp1-/-;hTDP1 cells with camptothecin (screen for TDP1 inhibitors); chicken DT40 Tdp1-/-;hTDP1 cells + 20 nM CPT, ATP luminescence, 48 h; Potency, µM (doses to about 46.2 µM), usual class: inhibitors; hit rate 12% among 420,000; AID 686979; also: nearly all actives have a fitted effect of over 55% in size
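Chicken DT40 Tdp1-/- cells stably complemented with human TDP1 were seeded at 400 cells/well in medium containing 20 nM camptothecin, exposed to pin-transferred compounds, and grown at 37 °C for at least 48 hr. Viability was read as ATP luminescence.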
IL1B secr inh: inhibitors of inflammasome signaling (IL-1 beta secretion); THP-1 LPS/ATP IL-1B secretion, AlphaLISA, 16 h; active compounds read low; activity change, % at 57.5 µM; hit rate 4.7% among 360,000; in the data active = activity change below about -50%; inconclusive = mostly about -30% to -49%
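THP-1 cells pretreated 1 hr with compounds (up to 57.5 uM final), then stimulated with LPS (250 ng/mL final) plus ATP (1.25 mM final); secreted IL-1B measured by AlphaLISA after 16 hr, decreased signal indicating inhibition.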
Gal4-VP16 FLuc: counter-screen for ROR gamma inhibitors: Gal4-VP16 reporter; Drosophila S2 Gal4-VP16 UAS-luciferase, luminescence, 20 h; hit rate 3.5% among 310,000; Potency, µM (series often up to 53.6 µM), actives largely listed as inhibitors;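 also: Gal4-VP16 expression switched on by copper sulfate through the metallothionein promoter; nearly all actives have a fitted effect of over 50% in size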
RORg inh: ROR gamma (mouse) transcription inhibition. hit rate 5.4% among 310,000. AID 2551. P51450. Drosophila S2 Gal4-RORgamma UAS-luciferase reporter, 20 h. Potency, µM (top dose mostly 53.6 µM), actives largely listed as inhibitors; also: nearly all actives have a fitted effect of over 60% in size
Target sequence (P51450 whole entry, looked up, the tested form may be a part): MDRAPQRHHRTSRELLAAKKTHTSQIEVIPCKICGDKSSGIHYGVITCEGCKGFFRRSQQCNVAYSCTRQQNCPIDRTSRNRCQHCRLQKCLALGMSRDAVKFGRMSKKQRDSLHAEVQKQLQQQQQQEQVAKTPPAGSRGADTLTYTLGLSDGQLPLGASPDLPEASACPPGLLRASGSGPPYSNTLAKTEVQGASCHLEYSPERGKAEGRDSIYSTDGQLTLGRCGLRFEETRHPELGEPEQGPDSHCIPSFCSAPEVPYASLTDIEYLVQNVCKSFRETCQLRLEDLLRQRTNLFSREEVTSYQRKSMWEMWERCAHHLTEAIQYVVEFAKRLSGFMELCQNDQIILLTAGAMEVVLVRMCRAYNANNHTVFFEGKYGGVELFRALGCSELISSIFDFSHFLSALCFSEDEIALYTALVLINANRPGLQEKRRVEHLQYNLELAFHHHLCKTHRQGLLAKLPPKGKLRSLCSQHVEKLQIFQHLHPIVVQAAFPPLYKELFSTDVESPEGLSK
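Using a luciferase readout, inhibitors were identified by reduced reporter activity in Drosophila cells coexpressing a copper-inducible Gal4–ROR gamma fusion and UAS-driven Photinus luciferase, incubated 20 hr after 700 uM copper sulfate.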
A number is an active result. The list is not random: actives were taken first. Their share in the collection is about 18%. Unless noted, calls follow the shape of the dose curve; as a rule, active = well fitted curve in the direction sought with a large enough effect; inconclusive = small, poorly fitted or top-dose-only effect, or another doubt; inactive = no such curve, though single readings can be large; an effect the other way counts as inactive or inconclusive.

COc1ccc(-c2c3c(nc4sc(C(=O)Nc5ccccc5F)c(N)c24)CC(C)(C)CC3=O)cc1 was read as LDHA block inactive, DT40 TDP1 no CPT inconclusive and TDP1 cell CPT inconclusive.
`CC(=O)C1=CCC(c2ccc(Cl)cc2)N(S(=O)(=O)c2ccccc2)C1` (stereo unspecified) gave LDHA block inactive, DT40 TDP1 no CPT 18µM, TDP1 cell CPT 21µM and IL1B secr inh inactive.
`N#CC1=C(N)C(C#N)(C#N)C2(CCC3(CC2)OCCO3)C2CC3(CC=C12)OCCO3` (stereo unspecified) gave LDHA block inactive, DT40 TDP1 no CPT inactive, TDP1 cell CPT inactive, IL1B secr inh inactive, Gal4-VP16 FLuc inactive and RORg inh inactive.
O=[N+]([O-])c1cccc(NC(=S)Nc2nc(-c3ccccc3Cl)cs2)c1 was read as LDHA block inactive, DT40 TDP1 no CPT 18.4µM, TDP1 cell CPT inconclusive, IL1B secr inh -59.0, Gal4-VP16 FLuc 2.51µM and RORg inh 2µM.
For O=C(CNc1ccc(Br)cc1)Nc1ccc(S(=O)(=O)N2CCCCC2)cc1 the results were LDHA block inactive, DT40 TDP1 no CPT 29µM, TDP1 cell CPT inconclusive and IL1B secr inh inactive.
For CC(C)NCc1ccc(-c2ccc(C(C)O)cc2)o1 (stereo unspecified) the results were LDHA block inactive.
COc1cc(CCC(=O)OCC(=O)c2ccc(Cl)cc2)cc(OC)c1OC was read as LDHA block inactive.
Screening CCCCC(=O)NC(c1cccs1)c1cc(Cl)c2cccnc2c1O (stereo unspecified) returned LDHA block inactive, DT40 TDP1 no CPT 2.59µM, TDP1 cell CPT 3.66µM, IL1B secr inh inactive, Gal4-VP16 FLuc 3.55µM and RORg inh 2.51µM.
Screening C=CCOc1ccc(CN(C)CC(=O)Nc2ccccc2[N+](=O)[O-])cc1 returned LDHA block inactive, DT40 TDP1 no CPT 20.6µM, TDP1 cell CPT inconclusive, IL1B secr inh inactive, Gal4-VP16 FLuc inactive and RORg inh inactive.
Cc1cccc(NC(=O)N[C@@H](CC(C)C)C(=O)O)c1 was read as LDHA block inactive.
For Cn1nc(C(F)(F)F)c(C#N)c1N1CCN(c2ccccn2)CC1 the results were LDHA block inactive, DT40 TDP1 no CPT inconclusive, TDP1 cell CPT inactive, IL1B secr inh inactive, Gal4-VP16 FLuc inactive and RORg inh inactive.
CCN(c1ccccc1)c1nnc(NC(=O)Nc2ccc(C)cc2)s1 was read as LDHA block inactive, DT40 TDP1 no CPT 16µM and TDP1 cell CPT 13µM.
`C[C@H](O)[C@@H]1C(=O)N2CCc3ccc(-c4cccc(F)c4)cc3[C@@H]2C[C@@H]1N(C)S(=O)(=O)c1ccccc1` gave LDHA block inactive, DT40 TDP1 no CPT inconclusive, TDP1 cell CPT inconclusive and IL1B secr inh -52.
`Cc1cc(C)nc(-n2ncc3c2CC(c2ccccc2)CC3=O)n1` (stereo unspecified) gave LDHA block inactive, DT40 TDP1 no CPT inconclusive, TDP1 cell CPT inactive, IL1B secr inh inactive, Gal4-VP16 FLuc inactive and RORg inh inactive.
Cc1cccc(CCNC(=O)c2sc3nc4n(c(=O)c3c2C)CCCC4)c1 was read as LDHA block inactive, DT40 TDP1 no CPT inconclusive and TDP1 cell CPT 18.4µM.
For CCOc1ccc(CCN2C(=O)C(=O)N([C@@H](Cc3ccccc3)CN3CCC[C@H]3CN3C(=O)C(=O)NC[C@@H]3Cc3ccc(O)cc3)C[C@@H]2CC(C)C)cc1 the results were LDHA block inactive, DT40 TDP1 no CPT inconclusive, TDP1 cell CPT inconclusive and IL1B secr inh inactive.
`COc1ccc(CNC(=O)CS(=O)(=O)Cc2nc(-c3ccccc3C)oc2C)cc1` gave LDHA block inactive.
NC(=O)C1CCN(c2nc(-c3ccccc3)nc3c2oc2ccccc23)CC1 was read as LDHA block inactive, DT40 TDP1 no CPT inconclusive, TDP1 cell CPT inconclusive, IL1B secr inh -71, Gal4-VP16 FLuc inactive and RORg inh inactive.
Screening Cc1cc[n+](CC(=O)c2ccc(NC(=O)c3ccccc3)cc2)c2ccccc12 returned LDHA block inactive, DT40 TDP1 no CPT 3.66µM, TDP1 cell CPT 8.2µM, IL1B secr inh inconclusive, Gal4-VP16 FLuc inactive and RORg inh inconclusive.
